Only some compounds are listed: those with a hit (about 5.5% of all), similar ones and a draw of the others.
Giardia killer – kills Giardia lamblia | Giardia lamblia trophozoite viability | activity change, % at 7.66 µM, hits read low | 340,000 compounds, 0.15% hits; in the data active = activity change below about -80%; inconclusive = between about -30% and that limit;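 note: parasites exposed to compound for two days anaerobically before the ATP read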
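Luminescence from cellular ATP indicates surviving trophozoites (100 cells/well) following 48 hrs anaerobic compound treatment at 37 deg C; signal develops 15-30 min at room temperature.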
Coupling enz – coupling enzyme interference in Giardia aldolase counter-screen; coupling enzyme system counterscreen, AmpLite Red fluorescence; 290,000 compounds, 0.67% hits; AID 2472; activity change, negative = inhibition, % at 58.2 µM, hits read low; in the data active = activity change below about -30%
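Coupling enzymes only (glyceraldehyde-3-phosphate) + compound, at 57.5 uM final, 10 min RT; add substrate/coupling/AmpLite Red mix, 20 min RT; fluorescence ex 525/em 598 nm. Actives flag coupling-system interference.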
ELG1 repair inh – ELG1-dependent DNA repair inhibition | Potency, µM (highest dose often 46.1 µM), actives largely listed as inhibitors | AID 504467 | 330,000 compounds, 2.3% hits | HEK293T ELG1-luciferase reporter, luminescence, 16 h; DNA damage induced by 5-fluorouridine; note: nearly all actives have a fitted effect of over 55% in size
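Luminescence from the luciferase reporter, measured 30 min after ONE-Glo reagent at room temperature, was the read-out. Beforehand, 2,000 cells per well were exposed for 16 hr at 37 °C to 5-fluorouridine together with compound or vehicle.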
Sfp inh – inhibitors of Bacillus subtilis Sfp phosphopantetheinyl transferase; Q9F4F7; Biochemical Sfp PPTase activity, qHTS; Potency, µM, usual class: inhibitors; 310,000 compounds, 3.5% hits; AID 1490;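 note: the enzyme is Sfp with the accession as filed and its product quenches rhodamine fluorescence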
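Fluorescence-quenching assay: 15 nM Sfp-PPTase preincubated 15 min at room temperature with compound, then 5 uM rhodamine-CoA and 12.5 uM BHQ-2-labelled YbbR peptide added. Fluorescence (ex 525/em 598 nm) read at start and after 30 min; difference gives rate.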
Of the large screens only hits and unclear results are named; the others gave an inactive call. Unless noted, calls come from the whole dose curve; as a rule, active = well fitted curve in the direction sought with a large enough effect; inconclusive = small, poorly fitted or top-dose-only effect, or another doubt; inactive = no such curve, though single readings can be large; an effect the other way counts as inactive or inconclusive.

CCOC(=O)C1CCCN(C(=O)Cn2cnc3c2c(=O)n(C)c(=O)n3C)C1 (stereo not given)	none
Cc1[nH]c2ccc(C(=O)OC(C)C(=O)NCc3ccccc3)cc2c1C (stereo not given)	ELG1 repair inh inconclusive (no result: Coupling enz, Sfp inh)
COCCNc1nc(-c2ccc(OC)cc2)c(-c2ccc(OC)cc2)s1	ELG1 repair inh 20.6µM, Sfp inh inconclusive
Cc1cc(C)cc(NC(=O)Nc2cccnc2)c1	none
CCCCCCCN1CCN=C1N(C)C	none (no result: Coupling enz, Sfp inh)
CCOc1ncccc1C(=O)NNC(=O)c1ccccc1-n1cccc1	none (no result: Coupling enz)
COc1cccc(NC(=O)c2ccc(C(=O)c3ccccc3)o2)c1	ELG1 repair inh inconclusive
O=C(c1c(O)cc(O)cc1O)C1c2c(cc(O)c3c2O[C@H](c2ccc(O)cc2)[C@@H](O)C3)OC1c1ccc(O)cc1 (stereo not given in full)	none (no result: Coupling enz, Sfp inh)
Cc1cc(NC(=O)CSc2ccnc(=O)[nH]2)no1	none (no result: Coupling enz, Sfp inh)
Cc1ccc(C2=NN(C(=O)CCl)C(c3cccs3)C2)o1 (stereo not given)	ELG1 repair inh inconclusive, Sfp inh 50µM
CCC(=O)Nc1ccc(C2C(=O)c3ccccc3C2=O)cc1	Giardia killer -82, ELG1 repair inh inconclusive
COc1cc2c(-c3ccccc3)c(C)oc2cc1/C=N/NC(N)=S	none (no result: Coupling enz, ELG1 repair inh, Sfp inh)
CCc1cc[n+](-c2nc([O-])sc2C=O)cc1	Coupling enz -38, Sfp inh 50µM
COC(=O)C(C(C)=O)C(NC(=O)OC(C)(C)C)c1ccccc1 (stereo not given)	none (no result: Giardia killer, ELG1 repair inh)
Cc1cccc(C)c1NC(=O)CCCSc1nnc(-c2ccco2)o1	ELG1 repair inh inconclusive
COc1ccc(-c2sc(NC(C)=O)nc2-c2ccccc2)cc1	none
Cc1ccc(-n2c(-c3cccnc3)n[nH]c2=S)c(C)c1	none
Nc1ncnc2c1ncn2[C@@H]1O[C@H](CNC(=O)[C@@H]2CCCN2S(=O)(=O)c2ccc(F)cc2)[C@@H](O)[C@H]1O	none (no result: Coupling enz, Sfp inh)
Cc1ccc(C)c(Cn2nnc3c(=O)[nH]c(C(=O)NCc4ccco4)nc32)c1	none
CC(C)OC(=O)c1cccc(C(=O)Nc2cccc(NC(=O)c3cccc(C(=O)OC(C)C)n3)n2)n1	ELG1 repair inh 8.2µM
CCNc1nc(NC(N)=S)nc(NC(C)(C)C)n1	Sfp inh 31.6µM
Cc1nc2scc(-c3ccccc3)c2c(=O)n1/N=C/c1ccco1	ELG1 repair inh 14.6µM
Cc1ccc(NC(=S)c2ccc3ccccc3n2)c(C)c1	ELG1 repair inh inconclusive, Sfp inh 22µM
CC(C)n1ncc2c(C(=O)Nc3cccc(S(=O)(=O)N(C)C)c3)cc(C3CC3)nc21	ELG1 repair inh 21µM (no result: Coupling enz, Sfp inh)
CCCN(CCC)S(=O)(=O)c1ccc(C(=O)Nc2nnc(COC)o2)cc1	ELG1 repair inh 18µM
CS(=O)(=O)c1ccccc1-c1nc(-c2cc(C(F)(F)F)cc(C(F)(F)F)c2)no1	Sfp inh 45µM
CSCCC(C(=O)NCc1cccs1)N1C(=O)c2ccccc2C1=O (stereo not given)	none
O=C(Nc1ccc(S(=O)(=O)N2CCOCC2)cc1)c1cc(-c2cc(Cl)ccc2O)n[nH]1	ELG1 repair inh 23µM
O=C(Nc1ccc(N2CCN(C(=O)c3ccco3)CC2)cc1)c1cc(Br)ccc1Cl	ELG1 repair inh 12µM (no result: Coupling enz, Sfp inh)
CCCOc1ccc(Br)cc1-c1cc(-c2ccc(Cl)cc2)[nH]c1-c1ccncc1	none (no result: Giardia killer, ELG1 repair inh)
C=CCN(CC=C)CC(O)CN(c1cc([N+](=O)[O-])ccc1OC)S(=O)(=O)c1ccccc1 (stereo not given)	Sfp inh 79µM
Cc1oc(C(=O)Nc2ccc(O)cc2)cc1COc1ccccc1	Coupling enz -32
Cn1nc(SCC(=O)O)sc1=S	none
Cc1ccccc1C(=O)N1CCc2c([nH]c3ccccc23)C1C(F)(F)F (stereo not given)	ELG1 repair inh 13µM
CC1C(=O)CC2C3(C)CCC2(C(C)C(=O)O)C(=O)C13 (stereo not given)	none (no result: Giardia killer, Coupling enz, ELG1 repair inh)
CCCN(CC(=O)Nc1ccccc1C)C(=O)CCN1C(=O)c2cccc([N+](=O)[O-])c2C1=O	none (no result: Coupling enz, Sfp inh)
Cn1c2c(c3cnc4cc(Cl)ccc4c31)CN(Cc1ccc(Cl)cc1)CC2	none (no result: Coupling enz, ELG1 repair inh, Sfp inh)
COc1ccc(-n2c(=S)[nH]c3cc(C(=O)Nc4ccccc4OC)ccc3c2=O)c(OC)c1	ELG1 repair inh 16µM
CCOC(=O)c1c(C)n(-c2ccc(C)cc2)c2ccc(OCC(O)CNCCCO)cc12 (stereo not given)	Sfp inh inconclusive
Cc1ccc(C)c(-n2c(C)cc(/C=N/NC(=O)c3c(C)nc4cc(C)ccn34)c2C)c1	ELG1 repair inh 18µM
OC1(c2ccc(F)cc2)CSC(=Nc2cccnc2)N1Cc1ccco1 (stereo not given)	ELG1 repair inh 23µM
COc1ccc(N2CCN(C(=O)c3ccc(CS(=O)(=O)c4ccccc4C)o3)CC2)cc1	ELG1 repair inh inconclusive
COc1ccc(C(=O)Nc2ccc(/C(C)=N/NC(=O)c3ccncc3)cc2)cc1	ELG1 repair inh inconclusive, Sfp inh 50µM (no result: Giardia killer, Coupling enz)
CC1(c2nnc(Cc3ccccc3)o2)CC(c2cccnc2)=NO1 (stereo not given)	none (no result: Coupling enz, ELG1 repair inh, Sfp inh)
COc1cc(C(=O)NNC(=S)Nc2ccc(S(N)(=O)=O)cc2)cc(OC)c1OC	ELG1 repair inh inconclusive, Sfp inh 13µM
Oc1ccc(C(=S)N2CCN(Cc3ccccc3)CC2)cc1	Sfp inh 15.8µM
O=C(N/N=C\c1c(O)ccc2ccccc12)c1ccc(O)cc1	none
Cc1cccc(-c2nc(=S)c3c(n2Cc2ccco2)CCCC3)c1	Sfp inh 20µM
COc1cc(OC)cc(C(=O)NC(=S)N(Cc2ccccc2)C(C)C)c1	ELG1 repair inh inconclusive
COC(=O)C1=C(C)NC(C)=C(C(=O)OCC2CCCO2)C1c1ccc(Cl)c([N+](=O)[O-])c1 (stereo not given)	ELG1 repair inh 10µM (no result: Giardia killer, Coupling enz)
O=C(/C=C/c1ccc2c(c1)OCO2)Nc1nncs1	none
CC1CCc2c(sc3ncnc(SC(C)C(=O)NCC4CCCO4)c23)C1 (stereo not given)	none (no result: Coupling enz, Sfp inh)
CCC(=O)Nc1cccc(NC(=O)c2cccc([N+](=O)[O-])c2C)c1	ELG1 repair inh 23µM
Cc1ccc(CNC(=O)[C@@H]2C[C@H]2[C@@H](NP(=O)(c2ccccc2)c2ccccc2)c2ccccc2)o1	Sfp inh 50µM (no result: Giardia killer, ELG1 repair inh)
CCC1CCC(C(=O)NC(CCSC)C(=O)NCCc2ccc(S(N)(=O)=O)cc2)CC1 (stereo not given)	none
Cc1cnc(CNc2ccnc(-c3ccc(C(=O)N(C)C)cc3)n2)cn1	none (no result: Giardia killer, ELG1 repair inh)
COc1ccccc1N1CCN(CC(=O)N2CCCC2)CC1	Sfp inh 50µM
C/C(=C\c1cc2ccccc2o1)C1Nc2cccc3cccc(c23)N1	none (no result: Coupling enz, Sfp inh)
